{
  "source": "ChEMBL document CHEMBL4513216",
  "about": "“Probing the Open Global Health Chemical Diversity Library for Multistage-Active Starting Points for Next-Generation Antimalarials” (ACS Infect Dis, 2020)",
  "note": "In all, about 68,000 compounds went through this assay and about 2,700 (4%) showed an effect of 50% or more. This excerpt belongs to a sample that is enriched for strong results.",
  "data": [
    {"test_system": "Plasmodium berghei", "assay": "Screen against P. berghei liver stage (PbLuc), transformed with Luciferase, at 2uM", "assay_type": "functional, HepG2", "conditions": "tested at 2 uM", "units": {"INHIBITION": "%"}, "values": [
      {"smiles": "CN(C)S(=O)(=O)N1CCCC(c2ccncn2)C1", "note": "(stereo unspecified)", "INHIBITION": 31.98},
      {"smiles": "C[C@@H]1CN(C(=O)c2cccs2)C[C@]12CCN(CCN(C)C)C2=O", "INHIBITION": 6.12},
      {"smiles": "COc1cc(-c2nc3c([nH]2)CCCNC3=O)ccc1O", "INHIBITION": -58.91},
      {"smiles": "O=C(CN1CCC(Nc2ncccn2)CC1)Nc1ccccc1", "INHIBITION": 36.28},
      {"smiles": "Cc1cc(C(=O)N(CC(C)C)CC(O)c2ccc(F)cc2)[nH]n1", "note": "(stereo unspecified)", "INHIBITION": 51.96},
      {"smiles": "CCCSc1ncc(-c2nccn2CCC(N)=O)cn1", "INHIBITION": 60.13},
      {"smiles": "CCCS(=O)(=O)N1C[C@@H]2C[C@H](C(=O)N3CCN(C)CC3)[C@H](C1)O2", "INHIBITION": 72.68},
      {"smiles": "COCC(=O)N1CC(c2csc(NC(C)=O)n2)C1", "INHIBITION": 50.74},
      {"smiles": "CC(C)c1nccn1CCCNC(=O)c1ccc(-c2cncnc2)nc1", "INHIBITION": 27.84},
      {"smiles": "COCCN(C)C[C@@H]1CN(C(=O)c2sc3ccccc3c2C)C[C@@H]1CO", "INHIBITION": 25.45},
      {"smiles": "CN(Cc1ccc(F)cc1)CC1(O)CCN(C(=O)c2ccn(C)n2)C1", "note": "(stereo unspecified)", "INHIBITION": -21.42},
      {"smiles": "CC(C)c1cc2c(s1)NC(c1ccccn1)NC2=O", "note": "(stereo unspecified)", "INHIBITION": -23.17},
      {"smiles": "Cc1ncc(CNC(=O)CCc2ccccc2F)c(C2CCCN2C)n1", "note": "(stereo unspecified)", "INHIBITION": 4.66},
      {"smiles": "Cc1noc(C)c1CN1CC[C@H]2OCC[C@@H](C(=O)N3CCCO3)[C@H]2C1", "INHIBITION": 59.08},
      {"smiles": "COCC(=O)N1CCN(C(=O)c2cccs2)[C@@H](C(=O)OC)C1", "INHIBITION": -19.02},
      {"smiles": "O=C(C(CNCc1cccnc1)c1ccccc1)N1CCOCC1", "note": "(stereo unspecified)", "INHIBITION": 17.33},
      {"smiles": "Cc1cc(CS(=O)(=O)NC2CCCCC2)on1", "INHIBITION": 35.46},
      {"smiles": "COc1ccc(OC)c(CN(C)c2ncc(S(N)(=O)=O)s2)c1", "INHIBITION": -28.18},
      {"smiles": "Cc1nc2[nH]cnc(NCCN3CCOCC3)c-2n1", "INHIBITION": -7.81},
      {"smiles": "COCCN1C(=O)[C@]2(CC[C@@H]3CN(C(=O)NC(C)C)C[C@@H]32)N=C1C", "INHIBITION": 16.91},
      {"smiles": "O=C(CCCOc1ccccc1F)Nc1cc[nH]n1", "INHIBITION": -9.47},
      {"smiles": "CN(Cc1ccccc1)CC(O)Cn1cnc2ccc(Br)cc2c1=O", "note": "(stereo unspecified)", "INHIBITION": -12.19},
      {"smiles": "Cc1cnn(C2CCCN(C(=O)c3ccccc3-n3cnnn3)C2)c1", "note": "(stereo unspecified)", "INHIBITION": -31.16},
      {"smiles": "CC(C)=CCN1CCN(C(=O)c2snnc2C)[C@H]2CS(=O)(=O)C[C@H]21", "INHIBITION": 51.38},
      {"smiles": "COc1ccc(-n2ccc(C(=O)NCCN3CCCCCC3)n2)cc1", "INHIBITION": 23.42},
      {"smiles": "CCc1noc(C2CCN(C(=O)CCn3nc(C)cc3C)CC2)n1", "INHIBITION": 12.3}
    ]}
  ]
}
